Measured values from PubChem BioAssay (Tox21).
Where “and” joins values, the source holds several entries; their conditions need not be identical. Equal entries are not always repeated. Records with an inconclusive call do not appear. A call without a number means that no potency is given here. Some compounds were tested as several samples or in several runs, with calls that do not always agree. Calls of active or inactive are those of the source. Unless noted, calls come from the whole dose curve; as a rule, active = well fitted curve in the direction sought with a large enough effect in the repeat runs; inconclusive = weak or mixed curves; inactive = no such curve, though single readings can be large; an effect the other way counts as inactive or inconclusive.

Assays:
[1] = qHTS assay for identifying genotoxic compounds that show differential cytotoxicity against isogenic chicken DT40 cell lines with known DNA damage response pathways - wild type cell line (AID 743012); note: nearly all actives have a fitted effect of over 60% in size; note: potency is the fitted concentration of half-maximal effect
How it was run: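 300 wt DT40 cells/well; cpd (DMSO) pintool-transferred after ~0.5 h at 37 C/5% CO2; 40 h incubation; CellTiter-Glo added, 30 min RT; luminescence read.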

[2] = qHTS assay for identifying genotoxic compounds that show differential cytotoxicity against isogenic chicken DT40 cell lines with known DNA damage response pathways - Rev3 mutant cell line (AID 743014); note: nearly all actives have a fitted effect of over 55% in size; note: potency is the fitted concentration of half-maximal effect
[3] = qHTS assay to identify small molecule antagonists of the androgen receptor (AR) signaling pathway - cell viability counter screen (AID 743033; note: nearly all actives have a fitted effect of over 45% in size; note: potency is the fitted concentration of half-maximal effect)
[4] = qHTS assay to identify small molecule antagonists of the androgen receptor (AR) signaling pathway using the MDA cell line - cell viability counter screen (AID 743041; note: nearly all actives have a fitted effect of over 45% in size; note: potency is the fitted concentration of half-maximal effect)
How it was run: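 Compound exposure lasted 16 h at 37C in MDA-kb2 AR-luc cells stimulated with R1881. Protease-based CellTiter-Fluor reagent was applied for the final 30 min and fluorescence measured.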

[5] = qHTS assay for identifying genotoxic compounds that show differential cytotoxicity against isogenic chicken DT40 cell lines with known DNA damage response pathways - Rad54/Ku70 mutant cell line (AID 743015); note: nearly all actives have a fitted effect of over 60% in size; note: potency is the fitted concentration of half-maximal effect
[6] = target: Androgen receptor (Homo sapiens) (UniProt P10275); test: qHTS assay to identify small molecule antagonists of the androgen receptor (AR) signaling pathway (AID 743035; active = well fitted inhibition curve with a large enough effect in the signal ratio in the repeat runs, not every such curve was filed as active; the % refers to the signal ratio; note: potency is the fitted concentration of half-maximal effect)
How it was run: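 In this cell-based reporter screen, compounds were tested in concentration series against R1881-activated HEK293 cells expressing beta-lactamase under UAS control; after 16 h at 37C, FRET substrate was added and fluorescence read 2 h later.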

[7] = target: Androgen receptor (Homo sapiens) (UniProt P10275); test: qHTS assay to identify small molecule agonists of the androgen receptor (AR) signaling pathway using the MDA cell line (AID 743040; note: nearly all actives have a fitted effect of over 20% in size)
How it was run: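 Testing was done with the MDA-kb2 AR-luc line, a human breast carcinoma stably transfected with MMTV-luciferase containing AR and GR response elements. Cells were exposed 16 h at 37C before ONE-Glo luminescence detection.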

[8] = target: Androgen receptor (Homo sapiens) (UniProt P10275); test: qHTS assay to identify small molecule antagonists of the androgen receptor (AR) signaling pathway using the MDA cell line (AID 743042; note: nearly all actives have a fitted effect of over 55% in size; note: potency is the fitted concentration of half-maximal effect)
How it was run: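 MDA-kb2 breast carcinoma cells carrying MMTV-luciferase (AR/GR responsive) were co-treated with compounds and the agonist R1881 for 16 h at 37C. Inhibition read as ONE-Glo luminescence; CellTiter-Fluor fluorescence measured in parallel for cytotoxicity.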

[9] = target: Androgen receptor (Homo sapiens) (UniProt P10275); test: qHTS assay to identify small molecule agonists of the androgen receptor (AR) signaling pathway (AID 743036; active = well fitted activation curve with a large enough effect in the signal ratio in the repeat runs, with a control signal flat, not every such curve was filed as active; the % refers to the signal ratio)
How it was run: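 Screening used 2,000 AR-bla HEK293 cells per well, treated 16 h at 37C with test compounds in DMSO alongside positive and DMSO-only controls; beta-lactamase activity was then read by LiveBLAzer B/G FRET fluorescence after 2 h at room temperature.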

Sequence of Androgen receptor (Homo sapiens) (P10275 whole entry, looked up): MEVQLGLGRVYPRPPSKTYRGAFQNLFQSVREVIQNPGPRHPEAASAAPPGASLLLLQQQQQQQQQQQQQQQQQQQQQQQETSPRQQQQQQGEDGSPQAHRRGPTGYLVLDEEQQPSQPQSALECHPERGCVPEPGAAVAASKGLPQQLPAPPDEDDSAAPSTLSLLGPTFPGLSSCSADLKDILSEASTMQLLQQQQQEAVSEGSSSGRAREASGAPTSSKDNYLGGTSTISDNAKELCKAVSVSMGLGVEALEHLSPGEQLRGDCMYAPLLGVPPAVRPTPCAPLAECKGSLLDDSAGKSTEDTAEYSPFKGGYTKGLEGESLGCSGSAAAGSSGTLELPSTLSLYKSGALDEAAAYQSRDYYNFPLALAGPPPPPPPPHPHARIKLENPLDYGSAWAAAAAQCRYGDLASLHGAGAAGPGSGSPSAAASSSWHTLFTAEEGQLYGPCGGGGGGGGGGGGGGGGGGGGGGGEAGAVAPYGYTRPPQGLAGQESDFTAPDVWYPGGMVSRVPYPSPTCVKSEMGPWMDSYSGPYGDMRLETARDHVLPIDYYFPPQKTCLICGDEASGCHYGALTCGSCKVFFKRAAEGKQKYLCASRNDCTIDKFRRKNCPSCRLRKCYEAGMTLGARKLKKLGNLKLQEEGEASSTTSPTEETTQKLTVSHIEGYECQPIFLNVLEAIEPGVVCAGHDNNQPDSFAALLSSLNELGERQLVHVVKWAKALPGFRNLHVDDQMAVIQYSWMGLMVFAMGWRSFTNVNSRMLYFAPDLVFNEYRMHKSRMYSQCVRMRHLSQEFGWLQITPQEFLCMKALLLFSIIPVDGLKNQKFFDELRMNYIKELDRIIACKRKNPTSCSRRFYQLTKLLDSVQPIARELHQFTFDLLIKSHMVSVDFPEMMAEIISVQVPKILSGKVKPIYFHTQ

Row | SMILES | Potency [1] | Potency [2] | Potency [3] | Potency [4] | Potency [5] | Potency [6] | Potency [7] | Potency [8] | Potency [9]
1 | O=C(O)c1cc[c]([Hg][Cl])cc1 | inactive | 1.93 µM (active) | 54.9 µM (active) | inactive | – | – | – | – | –
2 | CCCCN(CCCC)C(=S)[S-].CCCCN(CCCC)C(=S)[S-].[Zn+2] | inactive | inactive | inactive | inactive | inactive | – | – | – | –
3 | CN(C)S(=O)(=O)N(SC(F)(Cl)Cl)c1ccccc1 | 0.109 µM (active) | 0.154 µM (active) | 3.47 µM (active) | 24.3 µM (active) | – | – | – | – | –
4 | OC(c1ccc(Cl)cc1)(c1ccc(Cl)cc1)C(Cl)(Cl)Cl | 61.1 µM (active) | 48.6 µM (active) | – | inactive | – | – | – | – | –
5 | C[C@@H]1O[C@@H](O[C@H]2C[C@@H](O)[C@]3(CO)[C@H]4[C@H](O)C[C@]5(C)[C@@H](C6=CC(=O)OC6)CC[C@]5(O)[C@@H]4CC[C@]3(O)C2)[C@H](O)[C@H](O)[C@H]1O | 2.11 µM (active) and 1.88 µM (active) and 1.3 µM (active) | 2.11 µM (active) and 1.88 µM (active) and 517 nM (active) | 67.4 nM (active) and 53.5 nM (active) and 11.7 nM (active) | inactive | 1.88 µM (active) and 580 nM (active) | 213 nM (active) and 190 nM (active) and 46.5 nM (active) | inactive | 841 nM (active) and inactive | –
6 | Oc1ccc2ccc3cccc4ccc1c2c34 | 30.6 µM (active) | 48.6 µM (active) | inactive | inactive | – | – | – | – | –
7 | CC[C@H]1C[C@@H]2C[C@H]3c4[nH]c5ccc(OC)cc5c4CCN(C2)[C@@H]13 | 23.9 µM (active) | 47.7 µM (active) | inactive | inactive | 53.5 µM (active) | – | inactive | inactive | inactive
8 | COc1cccc(C(=O)CCN[C@@H](C)[C@H](O)c2ccccc2)c1 | 6.68 µM (active) | 16.8 µM (active) | inactive | – | 13.3 µM (active) | inactive | inactive | – | inactive
9 | CC(C)[C@H](C(=O)O[C@H](C#N)c1cccc(Oc2ccccc2)c1)c1ccc(Cl)cc1 | 43.2 µM (active) | 43.2 µM (active) | inactive | inactive | – | – | – | – | –
10 | C1CCC2CCCCC2C1 (stereo not given) | inactive | inactive | inactive | inactive | – | – | – | – | –
11 | CC[C@H](C)[C@H]1O[C@]2(C=C[C@@H]1C)C[C@@H]1C[C@@H](C/C=C(\C)[C@@H](O[C@H]3C[C@H](OC)[C@@H](O[C@H]4C[C@H](OC)[C@@H](O)[C@H](C)O4)[C@H](C)O3)[C@@H](C)/C=C/C=C3\CO[C@@H]4[C@H](O)C(C)=C[C@@H](C(=O)O1)[C@]34O)O2 | 18.8 µM (active) and 3.61 µM (active) | 21.1 µM (active) and 10.2 µM (active) | inactive | inactive | – | – | – | – | –
12 | CN(C)CCc1c[nH]c2ccc(O)cc12 | inactive | inactive | inactive | inactive | – | inactive | inactive | inactive | inactive
13 | O=C(NC(=O)c1c(F)cccc1F)Nc1cc(Cl)c(OC(F)(F)C(F)F)c(Cl)c1 | inactive | inactive | inactive | inactive | 21.7 µM (active) | – | inactive | inactive | –
14 | C[C@H]1CC[C@@H]2[C@@H](C)[C@H]3[C@H](C[C@H]4[C@@H]5CC=C6CC(O[C@@H]7O[C@H](CO)[C@H](O)[C@H](O[C@@H]8O[C@H](CO)[C@@H](O)[C@H](O)[C@H]8O)[C@H]7O[C@H]7O[C@@H](C)[C@H](O)[C@@H](O)[C@H]7O)CC[C@]6(C)[C@H]5CC[C@]34C)N2C1 (stereo not given in full) | 26.6 µM (active) and inactive | inactive | inactive | – | – | – | – | – | –
15 | O=C(CCl)Nc1ccccc1 | 10.9 µM (active) | 10.9 µM (active) | – | 54.5 µM (active) | – | 15.5 µM (active) | inactive | 27.3 µM (active) | inactive
16 | O=c1ssc(Cl)c1Cl | 3.44 µM (active) | 2.17 µM (active) | 43.6 µM (active) | inactive | 3.44 µM (active) | – | – | – | –
17 | COC12CC[C@@]3(C[C@@H]1C(C)(O)C(C)(C)C)[C@H]1Cc4ccc(O)c5c4[C@@]3(CCN1CC1CC1)[C@H]2O5 (stereo not given in full) | 54.1 µM (active) | 60.7 µM (active) | 54.6 µM (active) | 60.7 µM (active) | – | – | – | – | –
18 | CC(C)N1C(=O)N(c2ccccc2)CSC1=NC(C)(C)C | 21.7 µM (active) | 19.3 µM (active) | inactive | inactive | – | inactive | inactive | – | –
